We go through eight compounds from the supplement of paper PMC9262897, “Low-cost anti-mycobacterial drug discovery using engineered E. coli” (Nature Communications, 2022).

Where a name gives a salt, the structure may show the parent alone. ± gives the standard deviation of the averaged measurements.

This experiment has as its system E. coli TESEC Mtb Alr. Put plainly: growth (OD600 after 10 h); higher = more growth (less inhibition). The following applies: compound 0.1 mM. How it is done: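 TESEC Mtb Alr E. coli, or the Alr+ wild-type control, in 384-well plates with Prestwick library compounds at 0.1 mM and 1% DMSO, across arabinose induction levels of 1E3 to 1E7 nM. Growth is read as OD600 after 10 h at 37 °C in triplicate biological replicates.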

[1] abbreviates: arabinose 1000 nM, raw OD600 reference: median of DMSO wells 0.294, cell-free background 0.041.
Where [2] appears, read: arabinose 10000 nM, raw OD600 reference: median of DMSO wells 0.264, cell-free background 0.041.
[3] abbreviates: arabinose 100000 nM, raw OD600 reference: median of DMSO wells 0.201, cell-free background 0.041.
The mark [4] stands for this setting: arabinose 1000000 nM, raw OD600 reference: median of DMSO wells 0.193, cell-free background 0.041.
[5] abbreviates: arabinose 10000000 nM, raw OD600 reference: median of DMSO wells 0.146, cell-free background 0.041.

With `C[C@]12CC[C@@H](O)C[C@H]1CC[C@@H]1[C@@H]2CC[C@]2(C)C(=O)CC[C@@H]12` [3-alpha-Hydroxy-5-beta-androstan-17-one], the growth worked out at 0.135 ± 0.0032 under setting [1]; 0.114 ± 0.0066 under setting [2]; 0.131 ± 0.015 under setting [3]; 0.0604 ± 0.00044 under setting [4]; 0.0824 ± 0.00098 under setting [5].

Regarding `CC[C@@H](CO)NC(=O)[C@@H]1C=C2c3cccc4[nH]cc(c34)C[C@H]2N(C)C1` [Methylergometrine maleate], the growth by setting is: under setting [1], 0.262 ± 0.0081; under setting [2], 0.207 ± 0.0073; under setting [3], 0.279 ± 0.0098; under setting [4], 0.119 ± 0.0017; under setting [5], 0.178 ± 0.0023.

For the compound `Cc1cc(C(C#N)c2ccc(Cl)cc2)c(Cl)cc1NC(=O)c1cc(I)cc(I)c1O` (stereo not given) [Closantel], the growth came out at 0.0633 ± 0.008 under setting [1]; 0.0425 ± 0.0013 under setting [2]; 0.0471 ± 0.0022 under setting [3]; 0.0411 ± 0.00058 under setting [4]; 0.0539 ± 0.00083 under setting [5].

For the compound `O=C(NCNC(=O)NC1C(=O)NC(=O)N1CO)NC1C(=O)NC(=O)N1CO` (stereo not given) [Imidurea], the growth under setting [1] stood at 0.2874 ± 0.0013; the growth under setting [2] came out at 0.289 ± 0.0059; the growth under setting [3] was 0.193 ± 0.036; the growth under setting [4] was 0.231 ± 0.022; the growth under setting [5] came out at 0.135 ± 0.0032.

Regarding `Oc1ccc2c3c1O[C@H]1[C@@H](O)CC[C@@]4(O)[C@@H](C2)N(CC2CCC2)CC[C@]314` [Nalbuphine hydrochloride], the growth came to 0.262 ± 0.028 under setting [1]; 0.2664 ± 0.0015 under setting [2]; 0.183 ± 0.024 under setting [3]; 0.1753 ± 0.0013 under setting [4]; 0.135 ± 0.0094 under setting [5].

Regarding `O=c1[nH]c2ccccc2n1CCCN1CCC(n2c(=O)[nH]c3cc(Cl)ccc32)CC1` [Domperidone], the growth turned out to be 0.183 ± 0.0075 under setting [1]; 0.214 ± 0.015 under setting [2]; 0.149 ± 0.0082 under setting [3]; 0.09803 ± 0.00075 under setting [4]; 0.124 ± 0.0039 under setting [5].

In the case of `NCC(CC(=O)O)c1ccc(Cl)cc1` (racemic) [Baclofen (R,S)], the growth by setting is: under setting [1], 0.299 ± 0.0066; under setting [2], 0.2703 ± 0.0017; under setting [3], 0.22 ± 0.029; under setting [4], 0.189 ± 0.0083; under setting [5], 0.15 ± 0.007.

Take `CC(=O)O[C@H]1C[C@@H]2CC[C@@H]3[C@H](CC[C@@]4(C)[C@H]3C[C@H]([N+]3(C)CCCCC3)[C@@H]4OC(C)=O)[C@@]2(C)C[C@@H]1[N+]1(C)CCCCC1` [Pancuronium bromide]: the growth is, setting by setting: under setting [1], 0.318 ± 0.0065; under setting [2], 0.2563 ± 0.0013; under setting [3], 0.194 ± 0.021; under setting [4], 0.168 ± 0.0052; under setting [5], 0.154 ± 0.0046.
